Experimental data published in article PMC5540273 (PLoS ONE, 2017).

What was measured:
Conditions in all cases: concentration: 1 μM, replicates: in singlicate; n = 1
CDK8 = system: CDK8
CDK9 = system: CDK9
CDKL1 = system: CDKL1
CDKL2 = system: CDKL2
CDKL3 = system: CDKL3
CDKL5 = system: CDKL5
CHEK1 = system: CHEK1
CHEK2 = system: CHEK2
CIT = system: CIT
CLK1 = system: CLK1
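Note: KINOMEscan kinase panel screen.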

Row | SMILES | %Inh (CDK8) [%] | %Inh (CDK9) [%] | %Inh (CDKL1) [%] | %Inh (CDKL2) [%] | %Inh (CDKL3) [%] | %Inh (CDKL5) [%] | %Inh (CHEK1) [%] | %Inh (CHEK2) [%] | %Inh (CIT) [%] | %Inh (CLK1) [%]
1 | COC(=O)Nc1nc2ccc(Oc3ccc(NC(=O)Nc4cc(C(F)(F)F)ccc4F)cc3)cc2n1C.Cl [GW692089] | 77 | 0 | 2 | 40 | 0 | 0 | 0 | 58 | 100 | 7
2 | CN(C)S(=O)(=O)c1cc(-c2ccc3nccc(-c4cccc(S(N)(=O)=O)c4)c3c2)cnc1N [GSK1669921] | 35 | 0 | 77 | 25 | 0 | 12 | 100 | 0 | 16 | 57
3 | CC(=O)N1CCN(c2ccc(Nc3nccc(-c4sc(C(C)C)nc4-c4cccc(NS(=O)(=O)c5cccc(Cl)c5)c4)n3)cn2)CC1 [GSK1660437] | 7 | 68 | 31 | 99 | 0 | 73 | 1 | 0 | 71 | 11
4 | Cc1ccc(C)c(NC(=O)NC2CCN(c3ccnc(Nc4ccc(F)cc4)n3)C2)c1 (stereo not shown) [GSK1379720] | 21 | 0 | 1 | 35 | 0 | 0 | 0 | 0 | 0 | 23
5 | O=C(Nc1n[nH]c2nc(-c3ccc(O)cc3)ccc12)C1CC1 [SB-710363] | 0 | 36 | 39 | 96.6 | 44 | 41 | 0 | 4 | 29 | 15
6 | Cn1cc(-c2[nH]c3cc(NC(=O)[C@H](N)C4CCCCC4)cc4c3c2C=NNC4=O)cn1 | 0 | 0 | 16 | 0 | 18 | 0 | 98.4 | 96.6 | 97.5 | 56
7 | CN1CCN(Cc2cccc(-c3ccc4c(Nc5ccc(Oc6ccccc6)cc5)ccnc4c3)c2)CC1 [GW578342] | 30 | 0 | 0 | 0 | 0 | 0 | 0 | 38 | 11 | 11
8 | COc1cccc(C2=C(Nc3ccc(Cl)c(C(=O)O)c3)C(=O)NC2=O)c1 [SB-390769] | 0 | 0 | 47 | 25 | 100 | 6 | 0 | 0 | 40 | 12
9 | Nc1ncc(-c2ccc3nccc(-c4ccncc4)c3c2)cc1S(=O)(=O)N1CCOCC1 [GSK1627798] | 4 | 0 | 0 | 4 | 0 | 0 | 0 | 0 | 7 | 63
10 | COC(=O)Nc1nc2cc(Oc3ccc(NC(=O)Nc4cc(C(F)(F)F)ccc4F)cn3)ccc2[nH]1.Cl.Cl [GW681170] | 100 | 0 | 29 | 98.3 | 56 | 0 | 0 | 24 | 100 | 42
